Assay results from the supplement of paper PMC10849652.
About 7,900 targets were measured; listed, in parts, are those with a hit and a random draw of the rest. About 0.6% of all pairs of compound and target were hits. A number with no mark means an inactive call.

Legend:
Assay in all cases: log2 fold change, soluble protein after heating vs DMSO (PISA); higher = thermal stabilisation; K562 cells, 10 uM, 30 min; active = over 0.2 and 3.5 SD of the protein, either way, in both replicates (recomputed)
saracatinib = compound: CN1CCN(CCOc2cc(OC3CCOCC3)c3c(Nc4c(Cl)ccc5c4OCO5)ncnc3c2)CC1 [saracatinib]
Procedure, shortened: (§1)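 K562 cells at 2×10^6 cells/mL were treated for 30 min with 10 μM compound, and aliquots were heated for 3 min over 48°C-58°C before pooling. Extraction used PBS with 0.5% NP-40 at 4°C, and soluble protein was the supernatant after 21,000xg for 90 min, measured by TMTpro 16plex LC-MS/MS with channel sums equalised. Thermal stability values, relative to control samples and from duplicates, are log2 fold changes.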

sotrastaurin = compound: CN1CCN(c2nc(C3=C(c4c[nH]c5ccccc45)C(=O)NC3=O)c3ccccc3n2)CC1 [sotrastaurin]
Procedure, shortened: as §1

alvocidib = compound: CN1CC[C@H](c2c(O)cc(O)c3c(=O)cc(-c4ccccc4Cl)oc23)[C@H](O)C1 [alvocidib]
Procedure, shortened: as §1

Tubastatin A = compound: CN1CCc2c(c3ccccc3n2Cc2ccc(C(=O)NO)cc2)C1 [Tubastatin A]
Procedure, shortened: as §1

[1] = compound: CNC(=O)C1=CC=CC=C1NC2=NC(=NC=C2Cl)NC3=C(C=C(C=C3)N4CCOCC4)OC
Procedure, shortened: as §1

defactinib = compound: CNC(=O)c1ccc(Nc2ncc(C(F)(F)F)c(NCc3nccnc3N(C)S(C)(=O)=O)n2)cc1 [defactinib]
Procedure, shortened: as §1

rucaparib = compound: CNCc1ccc(-c2[nH]c3cc(F)cc4c3c2CCNC4=O)cc1 [rucaparib]
Procedure, shortened: as §1

[2] = compound: CNc1nc(-c2ccc3c(N)n[nH]c3c2)cc(N2C[C@@H](C(=O)NC3CCCCC3)CC[C@H]2C)n1
Procedure, shortened: as §1

encorafenib = compound: COC(=O)N[C@@H](C)CNc1nccc(-c2cn(C(C)C)nc2-c2cc(Cl)cc(NS(C)(=O)=O)c2F)n1 [encorafenib]
Procedure, shortened: as §1

[3] = compound: COC(=O)[C@H](CCSC)NC(=O)C1=C(C=C(C=C1)NC[C@H](CS)N)C2=CC=CC=C2
Procedure, shortened: as §1

UniProt Q9BUA3, sequence (Q9BUA3 whole entry, looked up): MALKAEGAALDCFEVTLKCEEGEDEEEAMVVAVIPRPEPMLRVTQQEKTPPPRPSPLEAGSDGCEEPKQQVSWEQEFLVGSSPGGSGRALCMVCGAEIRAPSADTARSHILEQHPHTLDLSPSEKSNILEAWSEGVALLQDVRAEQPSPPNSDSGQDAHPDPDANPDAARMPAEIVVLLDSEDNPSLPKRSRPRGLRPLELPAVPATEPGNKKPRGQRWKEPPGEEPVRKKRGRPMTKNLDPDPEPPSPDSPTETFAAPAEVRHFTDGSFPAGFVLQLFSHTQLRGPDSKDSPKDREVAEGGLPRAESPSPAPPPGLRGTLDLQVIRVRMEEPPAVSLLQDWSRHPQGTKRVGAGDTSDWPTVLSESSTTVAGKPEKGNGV
UniProt Q13247, sequence (Q13247 whole entry, looked up): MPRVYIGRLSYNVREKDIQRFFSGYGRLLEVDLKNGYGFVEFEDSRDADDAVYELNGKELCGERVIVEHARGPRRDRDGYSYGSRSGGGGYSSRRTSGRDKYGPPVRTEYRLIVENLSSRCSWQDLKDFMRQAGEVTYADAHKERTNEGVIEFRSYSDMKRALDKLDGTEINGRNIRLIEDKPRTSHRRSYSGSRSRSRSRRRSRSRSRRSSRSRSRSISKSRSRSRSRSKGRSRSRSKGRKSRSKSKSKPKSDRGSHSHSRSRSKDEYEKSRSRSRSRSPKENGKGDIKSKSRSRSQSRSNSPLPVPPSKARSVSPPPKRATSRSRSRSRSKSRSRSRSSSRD
UniProt Q96QD8, sequence (Q96QD8 whole entry, looked up): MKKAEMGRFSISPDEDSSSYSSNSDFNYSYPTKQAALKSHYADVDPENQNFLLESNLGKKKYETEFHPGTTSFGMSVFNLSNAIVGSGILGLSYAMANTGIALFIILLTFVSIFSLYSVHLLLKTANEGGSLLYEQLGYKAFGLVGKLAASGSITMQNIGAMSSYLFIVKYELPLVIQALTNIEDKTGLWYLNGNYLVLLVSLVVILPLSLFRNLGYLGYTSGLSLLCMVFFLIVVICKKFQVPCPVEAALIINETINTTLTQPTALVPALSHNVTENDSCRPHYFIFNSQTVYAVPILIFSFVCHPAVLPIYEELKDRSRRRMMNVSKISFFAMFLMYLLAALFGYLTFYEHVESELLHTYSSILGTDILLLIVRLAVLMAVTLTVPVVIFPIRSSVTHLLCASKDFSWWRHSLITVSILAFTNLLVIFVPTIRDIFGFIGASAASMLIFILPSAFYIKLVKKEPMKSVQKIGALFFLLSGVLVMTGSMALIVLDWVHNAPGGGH
UniProt Q02447, sequence (Q02447 whole entry, looked up): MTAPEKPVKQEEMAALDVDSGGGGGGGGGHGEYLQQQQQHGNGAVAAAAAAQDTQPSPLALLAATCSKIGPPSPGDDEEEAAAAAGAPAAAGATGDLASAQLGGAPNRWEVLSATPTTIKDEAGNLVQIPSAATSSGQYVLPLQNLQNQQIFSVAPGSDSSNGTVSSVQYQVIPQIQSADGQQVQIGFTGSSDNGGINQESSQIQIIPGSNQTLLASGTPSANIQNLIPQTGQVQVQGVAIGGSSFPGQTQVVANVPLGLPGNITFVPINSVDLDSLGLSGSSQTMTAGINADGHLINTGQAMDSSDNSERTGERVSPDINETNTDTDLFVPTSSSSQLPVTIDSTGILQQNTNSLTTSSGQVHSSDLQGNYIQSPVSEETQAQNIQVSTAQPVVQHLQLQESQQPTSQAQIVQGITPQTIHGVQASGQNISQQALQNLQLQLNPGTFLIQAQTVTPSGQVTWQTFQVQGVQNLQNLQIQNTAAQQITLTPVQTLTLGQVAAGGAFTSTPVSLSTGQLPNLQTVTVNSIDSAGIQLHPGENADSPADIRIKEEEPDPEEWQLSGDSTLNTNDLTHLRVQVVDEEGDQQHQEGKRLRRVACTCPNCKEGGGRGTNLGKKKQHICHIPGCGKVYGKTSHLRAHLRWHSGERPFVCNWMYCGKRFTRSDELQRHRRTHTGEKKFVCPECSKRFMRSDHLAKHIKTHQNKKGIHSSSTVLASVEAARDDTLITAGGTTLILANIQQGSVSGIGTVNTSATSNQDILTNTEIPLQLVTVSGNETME
UniProt Q01130, sequence (Q01130 whole entry, looked up): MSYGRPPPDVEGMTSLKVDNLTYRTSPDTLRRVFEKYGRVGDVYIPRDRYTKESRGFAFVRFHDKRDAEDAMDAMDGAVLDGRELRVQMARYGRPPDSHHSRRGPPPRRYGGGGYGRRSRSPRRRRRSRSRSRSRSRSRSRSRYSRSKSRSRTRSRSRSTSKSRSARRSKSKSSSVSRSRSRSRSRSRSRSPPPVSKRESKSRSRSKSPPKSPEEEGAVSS
UniProt Q6P1M0, sequence (Q6P1M0 whole entry, looked up): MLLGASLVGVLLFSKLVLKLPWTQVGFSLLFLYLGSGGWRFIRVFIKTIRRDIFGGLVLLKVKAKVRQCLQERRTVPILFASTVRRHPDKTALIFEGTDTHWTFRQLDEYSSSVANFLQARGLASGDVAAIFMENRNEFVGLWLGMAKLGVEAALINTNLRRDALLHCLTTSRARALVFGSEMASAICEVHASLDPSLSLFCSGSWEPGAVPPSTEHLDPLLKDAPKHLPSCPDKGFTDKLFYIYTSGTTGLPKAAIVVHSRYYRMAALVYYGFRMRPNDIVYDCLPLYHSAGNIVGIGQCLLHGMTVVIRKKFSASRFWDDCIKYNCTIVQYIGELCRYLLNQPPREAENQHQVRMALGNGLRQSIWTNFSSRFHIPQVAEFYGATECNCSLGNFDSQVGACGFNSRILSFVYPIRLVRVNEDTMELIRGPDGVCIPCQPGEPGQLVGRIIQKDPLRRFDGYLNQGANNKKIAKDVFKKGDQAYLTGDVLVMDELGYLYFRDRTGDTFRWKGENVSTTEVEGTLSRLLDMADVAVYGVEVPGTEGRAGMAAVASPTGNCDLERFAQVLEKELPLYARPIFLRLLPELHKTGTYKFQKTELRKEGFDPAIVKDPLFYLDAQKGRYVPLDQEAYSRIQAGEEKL
UniProt Q01085, sequence (Q01085 whole entry, looked up): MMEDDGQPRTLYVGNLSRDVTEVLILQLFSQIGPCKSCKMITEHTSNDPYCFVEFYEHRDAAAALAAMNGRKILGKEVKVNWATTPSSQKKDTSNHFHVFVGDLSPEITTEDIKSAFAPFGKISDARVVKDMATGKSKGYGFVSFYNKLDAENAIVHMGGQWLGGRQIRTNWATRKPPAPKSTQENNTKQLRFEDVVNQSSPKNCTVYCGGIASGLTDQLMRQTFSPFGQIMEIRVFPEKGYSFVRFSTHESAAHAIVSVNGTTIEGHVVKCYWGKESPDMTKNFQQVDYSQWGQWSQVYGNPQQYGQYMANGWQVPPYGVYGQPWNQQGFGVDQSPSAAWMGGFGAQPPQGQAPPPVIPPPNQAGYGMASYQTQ
UniProt Q9Y2H1, sequence (Q9Y2H1 whole entry, looked up): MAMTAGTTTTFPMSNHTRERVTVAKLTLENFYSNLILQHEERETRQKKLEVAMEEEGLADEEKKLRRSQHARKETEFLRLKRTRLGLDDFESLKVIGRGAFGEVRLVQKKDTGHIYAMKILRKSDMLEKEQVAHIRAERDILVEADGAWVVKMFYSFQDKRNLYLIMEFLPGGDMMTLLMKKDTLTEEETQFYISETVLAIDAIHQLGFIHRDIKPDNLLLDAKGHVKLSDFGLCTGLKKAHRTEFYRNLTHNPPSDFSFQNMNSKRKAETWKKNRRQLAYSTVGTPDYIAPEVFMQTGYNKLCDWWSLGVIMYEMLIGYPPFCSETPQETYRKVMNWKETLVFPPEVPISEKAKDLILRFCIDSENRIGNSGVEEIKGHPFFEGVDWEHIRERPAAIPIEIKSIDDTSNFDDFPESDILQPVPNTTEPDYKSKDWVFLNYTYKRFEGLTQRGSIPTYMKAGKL
UniProt Q15796, sequence (Q15796 whole entry, looked up): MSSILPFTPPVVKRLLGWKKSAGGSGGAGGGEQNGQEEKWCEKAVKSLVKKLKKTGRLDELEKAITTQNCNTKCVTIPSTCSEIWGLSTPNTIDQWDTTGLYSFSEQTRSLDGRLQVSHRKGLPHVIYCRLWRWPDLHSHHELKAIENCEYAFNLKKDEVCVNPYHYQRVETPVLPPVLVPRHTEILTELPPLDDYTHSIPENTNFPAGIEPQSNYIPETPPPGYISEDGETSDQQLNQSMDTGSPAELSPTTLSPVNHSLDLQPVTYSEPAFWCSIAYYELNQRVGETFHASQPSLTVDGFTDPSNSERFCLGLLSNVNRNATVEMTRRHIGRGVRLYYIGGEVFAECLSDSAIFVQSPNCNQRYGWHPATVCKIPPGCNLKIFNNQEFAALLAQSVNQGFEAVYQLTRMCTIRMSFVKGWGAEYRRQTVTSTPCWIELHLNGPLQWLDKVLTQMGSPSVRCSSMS
UniProt P08579, sequence (P08579 whole entry, looked up): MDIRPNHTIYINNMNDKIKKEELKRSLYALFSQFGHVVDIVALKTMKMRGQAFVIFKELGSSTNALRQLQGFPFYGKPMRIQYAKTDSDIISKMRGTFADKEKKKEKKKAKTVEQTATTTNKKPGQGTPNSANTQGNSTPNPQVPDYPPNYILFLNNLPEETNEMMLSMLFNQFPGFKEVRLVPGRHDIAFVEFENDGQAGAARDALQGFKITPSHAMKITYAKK
UniProt O15400, sequence (O15400 whole entry, looked up): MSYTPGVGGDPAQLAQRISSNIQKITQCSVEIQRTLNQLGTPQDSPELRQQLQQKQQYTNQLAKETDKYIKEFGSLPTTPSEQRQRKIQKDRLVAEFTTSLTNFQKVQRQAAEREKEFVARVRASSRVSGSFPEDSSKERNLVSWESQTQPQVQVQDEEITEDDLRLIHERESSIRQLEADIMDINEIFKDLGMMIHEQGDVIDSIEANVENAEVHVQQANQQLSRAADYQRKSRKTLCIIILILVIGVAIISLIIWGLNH
UniProt P62072, sequence (P62072 whole entry, looked up): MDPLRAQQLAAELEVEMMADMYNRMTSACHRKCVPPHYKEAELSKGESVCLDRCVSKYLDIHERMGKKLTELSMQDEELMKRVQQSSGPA

| Target | log2 fold change (saracatinib) | log2 fold change (sotrastaurin) | log2 fold change (alvocidib) | log2 fold change (Tubastatin A) | log2 fold change [1] | log2 fold change (defactinib) | log2 fold change (rucaparib) | log2 fold change [2] | log2 fold change (encorafenib) | log2 fold change [3] |
| --- | --- | --- | --- | --- | --- | --- | --- | --- | --- | --- |
| TECR (UniProt Q9NZ01) | -0.018 | -0.007 | -0.02 | -0.035 | -0.07 | -0.022 | 0.03 | -0.017 | 0.045 | -0.028 |
| TLK1 (UniProt Q9UKI8) | 0.022 | -0.011 | -0.022 | 0.036 | -0.064 | -0.013 | -0.029 | -0.002 | 0.022 | -0.033 |
| TIAL1 isoform 2 (UniProt Q01085) | 0.015 | 0.025 | 0.036 | -0.052 | -0.019 | 0.077 | 0.066 | -0.042 | -0.034 | -0.014 |
| SLC27A4 (UniProt Q6P1M0) | -0.035 | 0.035 | -0.09 | -0.005 | -0.083 | -0.084 | 0.06 | 0.072 | 0.018 | -0.05 |
| SUN1 isoform 9 (UniProt O94901) | -0.023 | -0.178 | 0 | -0.048 | -0.108 | 0.049 | 0.083 | -0.038 | -0.018 | -0.029 |
| SPTBN4 (UniProt Q9H254) | -0.056 | 0.009 | 0.095 | -0.005 | -0.284 | 0.039 | 0.059 | -0.035 | -0.076 | -0.002 |
| STAT6 (UniProt P42226) | 0.087 | 0.115 | -0.153 | 0.101 | 0.029 | -0.121 | 0.076 | 0.201 | 0.189 | -0.168 |
| SRSF2 (UniProt Q01130) | -0.008 | 0.089 | 0.218 | -0.034 | -0.1 | 0.052 | 0.078 | -0.001 | -0.013 | 0.076 |
| TCOF1 isoform 4 (UniProt Q13428) | 0.016 | -0.064 | 0.012 | 0.013 | -0.006 | -0.033 | 0.02 | -0.038 | 0.002 | 0.026 |
| SPG11 (UniProt Q96JI7) | -0.281 | 0.055 | 0.28 | 0.012 | -0.156 | 0.151 | 0.046 | 0.119 | -0.094 | 0.069 |
| SNRPB2 (UniProt P08579) | 0.079 | 0.041 | 0.124 | -0.11 | 0.02 | 0.193 | 0.058 | -0.041 | -0.037 | 0.054 |
| SPAG9 (UniProt O60271) | 0.014 | -0.037 | -0.047 | 0.003 | 0.02 | -0.044 | 0.049 | 0.034 | 0.023 | -0.011 |
| SYF2 (UniProt O95926) | -0.028 | -0.041 | 0.383 (active) | -0.016 | -0.086 | 0.286 | 0.029 | -0.14 | -0.062 | 0.038 |
| SRPRA (UniProt P08240) | -0.001 | -0.006 | -0.014 | -0.007 | 0.033 | 0.022 | 0.116 | 0.06 | 0.019 | -0.044 |
| TAF9 (UniProt Q16594) | 0.076 | 0.021 | 0.142 | -0.023 | -0.1 | 0.016 | -0.019 | -0.065 | -0.048 | 0.103 |
| STK38L (UniProt Q9Y2H1) | 0.103 | 0.035 | -0.087 | -0.067 | 0.002 | -0.048 | -0.052 | 0.024 | 0.004 | -0.073 |
| SMAD2 (UniProt Q15796) | 0.001 | -0.235 | -0.316 | 0.016 | 0.025 | -0.142 | 0.043 | 0.039 | -0.045 | -0.052 |
| STX7 (UniProt O15400) | 0.063 | 0.026 | -0.001 | -0.036 | 0.013 | -0.033 | 0.028 | -0.014 | -0.039 | -0.02 |
| SORT1 (UniProt Q99523) | 0.038 | 0.017 | 0.012 | -0.011 | 0.017 | -0.033 | 0 | -0.027 | -0.017 | 0.014 |
| TIMM10 (UniProt P62072) | -0.058 | 0.018 | 0.08 | -0.027 | -0.015 | -0.073 | -0.062 | 0.039 | -0.013 | 0.002 |
| SPINDOC (UniProt Q9BUA3) | 0.185 | -0.23 | 0.025 | -0.121 | -0.039 | 0.068 | 0 | -0.02 | 0.057 | 0.049 |
| SLC38A2 (UniProt Q96QD8) | -0.007 | 0.027 | 0 | -0.043 | 0.004 | -0.034 | -0.044 | -0.188 | 0.045 | -0.024 |
| SP3 (UniProt Q02447) | 0.048 | -0.122 | 0.033 | -0.205 | -0.032 | 0.042 | -0.004 | -0.05 | -0.053 | 0.04 |
| SMCHD1 (UniProt A6NHR9) | -0.238 | -0.084 | -0.492 | 0.002 | -0.028 | -0.45 | 0.183 | 0.075 | 0.188 | -0.088 |
| SRP72 (UniProt O76094) | -0.102 | -0.181 | 0.069 | 0.119 | 0.04 | -0.035 | 0.184 | 0.055 | 0.155 | -0.134 |
| SRSF6 (UniProt Q13247) | 0.032 | 0.031 | 0.054 | 0.092 | -0.331 | 0.032 | 0.227 | -0.113 | 0.096 | 0.018 |
| TENT5C (UniProt Q5VWP2) | -0.127 | 0.035 | 0.115 | 0.004 | -0.133 | 0.071 | 0.171 | -0.071 | 0.094 | -0.011 |
